Assay results: PubChem BioAssay (EPA / NIEHS)
“And” between values parts separate entries of the source, which are not always exact repeats. Identical values can stand only once. Results filed as inconclusive are left out. The source made the active and inactive calls. How the source made its calls: active means hit-call score of the fitted dose curve at least 0.9, where 1 is the maximum; inconclusive means response in the unintended direction; inactive means score below 0.9.

Each compound was assayed against Cytochrome P450 2C19 (Homo sapiens) (UniProt P33261) (assay: NVS_ADME_hCYP2C19: NovaScreen (NVS) CYP450-related Enzyme Activity (ADME) Assay for human CYP2C19 (AID 2283113);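 further: potency for inhibition seen as loss of fluorescent signal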).
Procedure: NVS_ADME_hCYP2C19 is a biochemical, single-readout assay that uses extracted gene-proteins from insect cells in a cell-free assay. Measurements were taken 1 hour after chemical dosing in a 96-well plate.NVS_ADME_hCYP2C19 is one of one assay component(s) measured or calculated from the NVS_ADME_hCYP2C19 assay. It is designed to make measurements of enzyme activity, a form of enzyme reporter, as detected with fluorescence intensity signals by Fluorescence technology.Data from the assay component NVS_ADME_hCYP2C19 was analyzed into 1 assay endpoint. This assay endpoint, NVS_ADME_hCYP2C19, was analyzed in the positive analysis fitting direction relative to Acetonitrile as the negative control and baseline of activity. Using a type of enzyme reporter, loss-of-signal activity can be used to understand changes in the enzymatic activity as they relate to the gene CYP2C19. Furthermore, this assay endpoint can be referred to as a primary readout, because this assay has produced multiple assay endpoints where this one serves a enzymatic activity function. To generalize the intended target to other relatable targets, this assay endpoint is annotated to the cyp intended target family, where the subfamily is xenobiotic metabolism.
Binding assays used specific radioligands (tritiated, iodinated) with non-radioactive competitive displacement ligands in agonist or antagonist protocols (as indicated) and various reference compounds and inhibitors to titrate specific binding to receptors and transporters. Most enzyme assays (CYPs, kinases, phosphatases, proteases, HDACs) used recombinant protein and specific substrates (fluorescence mostly, some colorimetric and radioactive) and inhibitors, followed by a biochemical separation of substrate and product. All assays for the biochemical HTS were initially run in duplicate at a single concentration (10 uM for CYP450 assays and 25 uM for all others). […] Each assay was run with positive and negative controls, and concurrent controls on every plate. The follow-up (secondary) screen tested active chemical-pairs in concentration series, as well as a few additional assays not tested in the primary screen, some selected negative inactives, and several cases re-run in the concentration series for confirmatory purposes.

| Structure (SMILES) | AC50 |
| --- | --- |
| CC1(C)CCC(Cc2ccc(Cl)cc2)C1(O)Cn1cncn1 (stereo not drawn) | 0.304 µM (active) |
| Nc1ccc(-c2ccc(N)c(Cl)c2)cc1Cl | 2.34 µM (active) |
| CCOP(=S)(OCC)SCSP(=S)(OCC)OCC | 4.36 µM (active) |
| Fc1ccc(C2(Cn3cncn3)OC2c2ccccc2Cl)cc1 (stereo not drawn) | 1.56 µM (active) |
| CCCCCCCCC(=O)NCc1ccc(O)c(OC)c1 | 1.66 µM (active) |
| COP(=S)(OC)Oc1ccc(Sc2ccc(OP(=S)(OC)OC)cc2)cc1 | 4.32 µM (active) and 1.06 µM (active) |
| COc1cc(-c2ccc(N)c(OC)c2)ccc1N | 3.49 µM (active) and 2.33 µM (active) |
| O=C1C2(Cl)C3(Cl)C4(Cl)C(Cl)(Cl)C5(Cl)C3(Cl)C1(Cl)C5(Cl)C24Cl (stereo not drawn) | 458 nM (active) and 1.44 µM (active) and 374 nM (active) |
| O=C(O)C(F)(F)C(F)(F)C(F)(F)C(F)(F)C(F)(F)C(F)(F)C(F)(F)C(F)(F)C(F)(F)C(F)(F)F | 16.2 µM (active) |
| Oc1ccc(-c2ccccc2)cc1 | 0.47 µM (active) |
| O=S(=O)(c1ccc(Cl)cc1)c1ccc(Cl)cc1 | 1.39 µM (active) and 821 nM (active) |
| CC(=O)[O][Hg][c]1ccccc1 | 1.04 µM (active) |
| CC(C)(C)c1cc(O)ccc1O | 5.9 µM (active) |
| CCN1CCC2(CC1)COc1cc3c(cc12)N(C(=O)c1ccc(-c2ccc(-c4nnc(C)o4)cc2C)cc1)CC3 | 2.84 µM (active) |
| COP(=S)(OC)Oc1ccc(S(=O)(=O)N(C)C)cc1 | 0.19 µM (active) |
| CCOP(=S)(OCC)Oc1ccc(S(C)=O)cc1 (stereo not drawn) | 0.528 µM (active) |
| Clc1ccc(C2(Cn3cncn3)CC(Br)CO2)c(Cl)c1 (stereo not drawn) | 0.243 µM (active) |
| Cn1sc(Cl)cc1=O | 5.77 µM (active) |
